Test results reported in the supplement of paper PMC12494721.
Counter-ions that a name gives are not always drawn.

tested on: Klebsiella aerogenes DSM 30053; test: fold change of Histamine concentration vs plate DMSO controls (fold change (ratio)); higher = more amine produced, active = hit call of the paper (significant change in both replicates, either direction); details: incubation time: 27 h, anaerobic, 37 °C;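 for the amine columns active = adjusted P below 0.05 in both replicates with a change the same way and a mean fold change under 0.8 or over 1.25; inactive = the rest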
Procedure, shortened: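 Using LC–triple-quadrupole MS with dynamic MRM, amines were quantified against external calibration curves and corrected for drift within each batch. Samples were whole anaerobic mGAM cultures of four gut strains, grown 27 h at 37 °C from OD 0.1 before 1:1 dilution, extracted with cold acetonitrile/methanol containing 0.1% formic acid and centrifuged. Compounds were present at 20 µM final (sweeteners at 50 µM final). The numbers are fold changes versus plate DMSO controls, each the mean of 2 biological replicates.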

Fold change of Histamine concentration, inactive:
CN(C)c1cc(NC(=O)CNC(C)(C)C)c(O)c2c1C[C@H]1C[C@H]3[C@H](N(C)C)C(=O)C(C(N)=O)=C(O)[C@@]3(O)C(=O)C1=C2O [Tigecycline] (20 µM) 0.865
CCOC(=O)[N-]c1c[n+](N2CCOCC2)no1 [Molsidomine] (20 µM) 1.03
CCN(CC)CCOC(=O)C(Cc1cccc2ccccc12)CC1CCCO1 (centres undefined) [Nafronyl oxalate] (20 µM) 0.982
CCN(CC)CCOC(=O)C1(C2CCCCC2)CCCCC1 [Dicyclomine hydrochloride] (20 µM) 1.01
CC[C@H]1OC(=O)[C@H](C)[C@@H](O[C@H]2C[C@@](C)(OC)[C@@H](O)[C@H](C)O2)[C@H](C)[C@@H](O[C@@H]2O[C@H](C)C[C@H](N(C)C)[C@H]2O)[C@](C)(O)C[C@@H](C)C(=O)[C@H](C)[C@@H](O)[C@]1(C)O [Erythromycin] (20 µM) 0.3
NC(=O)NS(=O)(=O)c1ccc(N)cc1 [Sulfacarbamide] (20 µM) 1.04
O=c1[nH]cc(F)c(=O)[nH]1 [5-fluorouracil] (20 µM) 0.728
NC(=O)N/N=C/c1ccc([N+](=O)[O-])o1 [Nitrofural] (20 µM) 0.768
COC(=O)C1=C(C)NC(C)=C(C(=O)OC2CCCN(Cc3ccccc3)C2)C1c1cccc([N+](=O)[O-])c1 (centres undefined) [Benidipine hydrochloride] (20 µM) 0.929
